Reference: the supplement of paper PMC11417369
± gives the standard deviation of the averaged measurements. Whole data set: some 25,000 sequences, median “ln(normalized median fluorescence intensity)” near 10, cut for the highest 2% near 12. This excerpt belongs to a sample that is enriched for the highest values.

What follows are sequences tested on PfAP2-G AP2 domain (GST-tagged) (assay: gcPBM binding intensity (ln(normalized median fluorescence intensity)); higher = stronger DNA binding).
Outline: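 The binding buffer was 1× PBS containing 1% milk, 0.2 mg/ml BSA, 0.5% salmon testes DNA and 0.03% Triton X-100. In it, GST-tagged P. falciparum DNA-binding domains expressed in E. coli were applied for 1 h to an Agilent 4 × 180k array of primer-extended double-stranded 36-bp intergenic genomic probes plus negative controls. Binding intensity, read with Alexa488 anti-GST antibody and a 488 nm scan, is the highest Masliner-normalised natural-log median intensity across replicate spots of either probe orientation.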
“CTATTAATGTACTCTACACACATATAAGAGGACATT [CACACA_site471]” was tested, and the “gcPBM binding intensity (ln)” value was 11.6 ± 0.86. “ATATATATATATATATGTACACATATATTTCTTTTC [XGTACX_site3443]” was tested, and the “gcPBM binding intensity (ln)” value was 11.4 ± 0.91. In the case of “TAATTTTCATAATTTTGTACTTAACGTTTTACCTTG [XGTACX_site8048]”, the “gcPBM binding intensity (ln)” value is reported as 10.9 ± 0.5. With “TTTTTTTTTATAAGGTGTACGTAAAATGTGTAGGTC [XGTACX_site3585]” the “gcPBM binding intensity (ln)” value was 11.6 ± 0.82. “TATATTTATAGGTACACACACACATATAAATAAATA [CACACA_site6345]” was tested, and the “gcPBM binding intensity (ln)” value was 11.3 ± 0.98. In the case of “TTAAAAATGATTGAATGTACAGATTAATATAATTTT [XGTACX_site7394]”, the “gcPBM binding intensity (ln)” value is reported as 10.7 ± 0.28. In the case of “ATACATATAATATATGCATGTACCAATCAAATATAT [TGCATGCA_site192]”, the “gcPBM binding intensity (ln)” value is reported as 10.5 ± 0.29. In the case of “AAAAAATTAATATTGACACACATTTTTAAGAATAAT [CACACA_site239]”, the “gcPBM binding intensity (ln)” value is reported as 10.1 ± 0.16. For “AGCGTATTATACTGACGTACATTTTATGTAACTCCA [XGTACX_site2715]”, the “gcPBM binding intensity (ln)” value was 11.4 ± 1.1. In the case of “TAAAAGAAATAATATACACACATATATAAAAATAAA [CACACA_site1329]”, the “gcPBM binding intensity (ln)” value is reported as 9.87 ± 0.085. For “ACAGTATCTGGTAGCTGTACGAGTCGTAGAGAGTAG [XGTACX_site2041]”, the “gcPBM binding intensity (ln)” value was 11.2 ± 0.71. “TTATAAAACACAAAATGTACAAAAAATTATAATTAA [XGTACX_site6859]” was tested, and the “gcPBM binding intensity (ln)” value was 10.7 ± 0.33. With “AAAAGAATTTGAAGTCGTACAATATCTATTATATGA [XGTACX_site8275]” the “gcPBM binding intensity (ln)” value was 11.2 ± 0.78. “TAATTTATAAAAAATTGTACATTAAACATATATATA [XGTACX_site5164]” was tested, and the “gcPBM binding intensity (ln)” value was 10.8 ± 0.56. For “AAGGTGGGAAAAAATAGTACACAACAAAAATGTATG [XGTACX_site8741]”, the “gcPBM binding intensity (ln)” value was 11.7 ± 1. In the case of “TAGTTTTCTTAAAGATGTACTTATTAAAAATAAACT [XGTACX_site1001]”, the “gcPBM binding intensity (ln)” value is reported as 11.3 ± 1.1. With “ATAGTTATTTTATAGCGTACACAATAAATATATAAA [XGTACX_site4445]” the “gcPBM binding intensity (ln)” value was 11.7 ± 1.1. “GATTATTTTATAAGTACACACATTTATATATAATAA [CACACA_site2573]” was tested, and the “gcPBM binding intensity (ln)” value was 11.5 ± 1.1. For “TTTATATGTATTAAGTGTACACATATAATGTATTTT [XGTACX_site16]”, the “gcPBM binding intensity (ln)” value was 11.5 ± 0.83. In the case of “ATATATATATACATATGTACATATAAAATAATTTTG [XGTACX_site3731]”, the “gcPBM binding intensity (ln)” value is reported as 11.1 ± 0.74. With “AACACTACATAAAACTGTACAATAGTATTTTATTAT [XGTACX_site996]” the “gcPBM binding intensity (ln)” value was 10.9 ± 0.49. With “AAAAAAAAAAAAAAAAGTACATATGCTCAAGAGATG [XGTACX_site3783]” the “gcPBM binding intensity (ln)” value was 11.5 ± 0.82. With “TGAATAAATAAGATACGTACACACATATACAAAATA [XGTACX_site7758]” the “gcPBM binding intensity (ln)” value was 11.5 ± 0.83. In the case of “TTTATACAAATATGTACACACTAAATATATATTATG [CACACA_site4413]”, the “gcPBM binding intensity (ln)” value is reported as 11.5 ± 0.77. For “AGTTTGATTTTTTCTTATAATATATTATTATATATT [CACACA_negctrl_site376]”, the “gcPBM binding intensity (ln)” value was 9.975 ± 0.021. “TTTTGTGGAGGATGGTGTACGGTATTGTATTATTAC [XGTACX_site1942]” was tested, and the “gcPBM binding intensity (ln)” value was 11.1 ± 0.64. In the case of “TTTTTTTTTTTTTGGGGTACATTTTAATTAATATTA [XGTACX_site4866]”, the “gcPBM binding intensity (ln)” value is reported as 11.4 ± 0.86. In the case of “AACATATAAATGATATGTACACACATTTATATATAT [XGTACX_site7364]”, the “gcPBM binding intensity (ln)” value is reported as 11.4 ± 0.53. For “AAGATATGTACTAATACACACACATATATATATATA [CACACA_site8249]”, the “gcPBM binding intensity (ln)” value was 11.2 ± 0.79. With “ATATTAATTCTACATTGTACACATGAAAAAATATAA [XGTACX_site8759]” the “gcPBM binding intensity (ln)” value was 11.4 ± 0.96. For “GTATTATCTGCTTTTTGTACACATATATTTAAAAAA [XGTACX_site7603]”, the “gcPBM binding intensity (ln)” value was 11.4 ± 0.95. For “ATAAATACATATAAAAGTACACACACACACATATAT [XGTACX_site1744]”, the “gcPBM binding intensity (ln)” value was 11.5 ± 0.93. For “AATTATATAAGCCACGCATGTGTGCATAAAAATACA [TGCATGCA_site114]”, the “gcPBM binding intensity (ln)” value was 10.2 ± 0.14. “TAGATATATAATTTGCGTACACAAATAATATATTTT [XGTACX_site6397]” was tested, and the “gcPBM binding intensity (ln)” value was 11.4 ± 0.97. “TGTTTGATGGTACACGTACACACCTTGCAAATATTT [CACACA_site888]” was tested, and the “gcPBM binding intensity (ln)” value was 11.8 ± 1.2. With “GTAATTATATACATACGTACATACACATATGTATAT [XGTACX_site4149]” the “gcPBM binding intensity (ln)” value was 11.3 ± 0.65. In the case of “GACAAATTATTGTGTACACAATATTATTATATATAC [CACACA_site6020]”, the “gcPBM binding intensity (ln)” value is reported as 11.6 ± 0.89. In the case of “AATTTTGAGATGTGGTGTACACAAAATTAGTTAGAC [XGTACX_site7033]”, the “gcPBM binding intensity (ln)” value is reported as 11.7 ± 0.98. “TTGTTAATATGATAAAAGAGGAATATTCTCTTCCTA [GTGCAC_negctrl_site659]” was tested, and the “gcPBM binding intensity (ln)” value was 9.48 ± 0.14. With “ATATGTATATTTTTGATGTGCTTTTATTTGGTTATT [CACACA_negctrl_site626]” the “gcPBM binding intensity (ln)” value was 10.01 ± 0.035. For “TTATACGAAGTACGTACACACACTTATATGTTACTA [CACACA_site4019]”, the “gcPBM binding intensity (ln)” value was 11.6 ± 0.94. For “CTGAACCCGTTATGGTGTACATAAAATAAGACACAG [XGTACX_site3484]”, the “gcPBM binding intensity (ln)” value was 11.6 ± 0.96. In the case of “ATACGCACACATATATGTACATATTGTATATATATA [XGTACX_site3962]”, the “gcPBM binding intensity (ln)” value is reported as 11.2 ± 0.71. For “CTATTTTGGATGTGTACACATATATATATTTATATT [CACACA_site5706]”, the “gcPBM binding intensity (ln)” value was 11.7 ± 0.85.
